# M1 antag = antagonists of human M1 muscarinic receptor | 360,000 compounds, 1.3% hits | CHO-K1 hM1, Fluo-8 calcium fluorescence, ACh EC80 antagonist | inhibition, % at 3 µM | AID 588852 | P11229;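 active = percent inhibition above its own plate's cutoff, namely the mean of that plate's compound wells plus 3 SD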;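 note: peak over basal fluorescence ratio during 140 s after agonist addition; 0% = ACh EC80 plus DMSO and 100% = DMSO alone without agonist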
# Target sequence (P11229 whole entry, looked up): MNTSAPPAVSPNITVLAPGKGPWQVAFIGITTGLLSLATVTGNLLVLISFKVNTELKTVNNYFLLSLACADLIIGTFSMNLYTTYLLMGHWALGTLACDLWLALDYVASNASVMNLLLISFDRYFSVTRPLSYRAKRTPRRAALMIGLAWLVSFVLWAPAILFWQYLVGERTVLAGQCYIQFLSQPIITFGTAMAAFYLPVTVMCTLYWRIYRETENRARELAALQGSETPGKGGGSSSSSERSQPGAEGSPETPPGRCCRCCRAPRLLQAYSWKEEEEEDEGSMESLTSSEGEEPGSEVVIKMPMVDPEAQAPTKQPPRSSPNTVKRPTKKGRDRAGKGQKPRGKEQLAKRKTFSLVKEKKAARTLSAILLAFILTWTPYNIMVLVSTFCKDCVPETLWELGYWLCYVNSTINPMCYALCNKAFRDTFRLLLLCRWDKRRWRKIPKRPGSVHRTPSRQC
# CHRM1 PAM = positive allosteric modulators of human M1 muscarinic receptor | CHO-K1 hM1, Fluo-8 calcium fluorescence, ACh EC20; 0% = ACh EC20, 100% = maximal ACh | activation, % at 3 µM | P11229 | 360,000 compounds, 0.088% hits | AID 588819; in the data active = activation above about 19%, passing the limit was not always enough
# CHO-K1 Ca antag = counter-screen for M1 antagonists: effect in parental CHO-K1 cells; 360,000 compounds, 0.6% hits; ATP-induced calcium, Fluo-8 fluorescence; inhibition, % at 3 µM; AID 602250;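 active = inhibition above a per-plate cutoff, the plate's mean sample inhibition plus 3 SD, cut at about 24% in these data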;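 note: 0% = DMSO plus EC80 ATP and 100% = DMSO alone without ATP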
# M1 PAM parental = M1 PAM counterscreen hit in parental CHO-K1 cells; 360,000 compounds, 0.02% hits; AID 602247; activation, % at 3 µM; ATP EC20, Fluo-8 calcium fluorescence; 0% at ATP EC20, 100% at ATP max;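 active = activation above the run cutoff, the mean activation of all test compounds plus 3 SD, cut at about 40% in these data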;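 note: peak over basal fluorescence ratio in a 140 s read after ATP addition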
# CHRM1 agonist = agonists of human M1 muscarinic receptor. P11229. CHO-K1 hM1, Fluo-8 calcium fluorescence, agonist mode; 0% DMSO, 100% acetylcholine EC100. activation, % at 3 µM. 360,000 compounds, 0.33% hits;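 active = activation above the run's mean compound activation plus 3 SD, cut at about 16% in these data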;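 note: peak over basal fluorescence ratio within a 140 s kinetic read after compound addition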
# CHO-K1 Ca ag = nonselective activator or artifact in parental CHO-K1 cells; Fluo-8 calcium fluorescence; scaled to maximal ATP response, vehicle zero; 360,000 compounds, 0.48% hits; AID 602248; activation, % at 3 µM; in the data active = activation above about 15%;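 note: untransfected CHO-K1 host cells lacking M1 receptor as counterscreen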
# An asterisk follows results filed as active. Rows were chosen to be rich in hits. Some 2.3% of all compounds tested hit in one or more screens of this group.
SMILES,M1 antag,CHRM1 PAM,CHO-K1 Ca antag,M1 PAM parental,CHRM1 agonist,CHO-K1 Ca ag
COc1cccc(NC(=O)C(=O)NCCCN2CCCC2=O)c1,-1,7,-1,13,-4,0
CCc1nnc(NC(=O)CCC(=O)N2CCN(C3CCCCC3)CC2)s1,-1,-4,-16,10,19*,1
O=C(Nc1ccc(Cl)c(C(F)(F)F)c1)[C@@H]1CC=C[C@@H]2CCN(C3CC3)C(=O)[C@@H]21,-4,6,-3,47*,-8,0
O=C(O)COc1ccc(/C=N/NC(=O)/C(=C/C=C/c2ccccc2)NC(=O)c2ccccc2)cc1,-14,12,5,-9,0,0
CCCCOC(=O)Nc1nnc(Cc2ccc(Cl)cc2)s1,6,0,-12,4,-3,0
CC(C)Oc1cccc(C(=O)C2CCCN(Cc3cccn3-c3ccccn3)C2)c1 (configuration not stated),41*,-23,-3,7,-4,6
Cc1ccc(C(C)C)c(OCC(O)CN(C)Cc2ccccc2)c1 (configuration not stated),12,-9,5,19,-2,7
C[C@H](CO)N1C[C@H](C)[C@@H](CN(C)Cc2ccc(O)cc2)OCc2cnnn2CCCC1=O,-8,0,2,-6,-7,0
COC(=O)C1=C(CSCc2ccco2)NC(=O)NC1c1cc(C)ccc1C (configuration not stated),-19,14,-9,23,-1,1
C=CCNC(=O)c1c(N)n(-c2ccc3c(c2)OCO3)c2nc3ccccc3nc12,69*,-25,-15,7,-12,1
Cc1ccc(C)c(/C=C(\C(=O)O)c2ccc(S(=O)(=O)N3CCCCC3)s2)c1,-8,8,-15,11,-4,0
COc1ccccc1/C=N/NC(=O)c1ccc2c(c1)OCO2,-8,5,-9,13,-4,1
O=C1CCCC/C1=C/Nc1ccc2c(c1)OCO2,8,-7,29*,-7,-2,0
CCCN1C(=O)/C(=C/c2c(NCCCOCC)nc3c(C)cccn3c2=O)SC1=S,-13,13,-8,22,1,0
Cc1ccc(S(=O)(=O)N2C[C@H]3C(=O)C[C@@H](c4ccc(Cl)cc4)N(S(=O)(=O)c4ccc(C)cc4)[C@H]3C[C@H]2c2cccc3ccccc23)cc1,-40,17,30*,-6,0,0
CCCC(CCC)C(=O)Nc1ccc2c(c1)N(C(=O)CN1CCN(C)CC1)c1ccccc1CC2,78*,-38,-13,-2,-15,0
O=C(COc1ccc2c(-c3ccccc3)cc(=O)oc2c1)N1C[C@H]2C[C@@H](C1)c1cccc(=O)n1C2,-9,2,-8,2,-12,0
COc1ccc(C(=O)Nc2ccc(Cl)c(S(=O)(=O)N3CCOCC3)c2)cc1,8,-15,-6,2,6,17*
COc1ccc(OC)c(S(=O)(=O)NC(=O)C2(C)CCN2C(=O)C2(c3ccc(Cl)cc3)CC2)c1 (configuration not stated),-13,-1,-7,-4,-1,0
COc1ccc(C(=O)C2CCCN(C(=O)CCc3ccccn3)C2)c(C)c1 (configuration not stated),11,-1,-8,-6,-1,2
CCn1nnnc1NCc1ccc(N2CCCC2)cc1,89*,-22,-14,14,-5,0
C[C@H](CO)N1C[C@H](C)[C@@H](CN(C)Cc2ccncc2)OCc2cnnn2CCCC1=O,-13,6,-17,21,-9,1
CCN(C[C@H]1N[C@@](Cc2ccccc2)(C(=O)OC)[C@H]2C(=O)N(C)C(=O)[C@@H]12)C(=O)c1ccccc1,0,2,2,11,-3,1
Cc1[nH]nc(SCC(=O)NC(C)c2ccccc2)c1[N+](=O)[O-] (configuration not stated),-7,-1,25*,-15,-5,1
Cc1cccc(C)c1C(=NCCCN(C)C)c1ccccc1,79*,-27,-8,22,-8,1
O=C(NC(=S)NNC(=O)c1ccccc1O)c1ccccc1,1,-7,-15,20,24*,10
